# Laboratory results: PubChem BioAssay (NCATS)
# Results filed as inconclusive are left out. Where a call stands in place of a potency, no number is given. Values without a mark were called inactive. Active and inactive are the calls of the source. Unless noted, the call rests on the fitted dose curve; in most records, active means well fitted curve in the direction sought with a large enough effect; inconclusive means small, poorly fitted or top-dose-only effect, or another doubt; inactive means no such curve, though single readings can be large; an effect the other way counts as inactive or inconclusive.
# Legend:
# [1] = qHTS to identify inhibitors of the type 1 interferon - major histocompatibility complex class I in skeletal muscle: primary screen against the NCATS Mechanism Interrogation Plate v5.0 (MIPE) Libary (AID 1347411); further: nearly all actives have a fitted effect of over 65% in size
# Summary of the method: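 Luminescence from HiBiT-tagged endogenous HLA-B*08:01 served as the MHC class I read-out. CRISPR-engineered C25cl48 human myoblasts received 4.0 ng/ml IFN-beta plus compound for 24 hrs, with an 11-point, 1:3 series topping at 46 uM final.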
# [2] = molecular target: Calcium and integrin-binding protein 1 (Homo sapiens) (UniProt Q99828); experiment: Primary qHTS for Identification of Calcium Integrin Binding Protein 1 (CIB1) Competitor (AID 1508620)
# Summary of the method: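 Fluorescence polarization competition: CIB1-GST (1 uM final) preincubated with compound 15 min at room temperature, then FITC-labeled alphaIIb peptide (100 nM final) added for another 15 min. Polarization read at Ex 480/Em 540.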
# [3] = molecular target: Cytochrome P450 2D6 (Homo sapiens) (UniProt P10635); experiment: Cytochrome P450 family 2 subfamily D member 6 (CYP2D6) small molecule antagonists: luciferase biochemical (cell-free) qHTS assay (AID 1645840; active means well fitted curve in the direction sought with a large enough effect in the repeat runs; an effect the other way counts as inactive or inconclusive; further: nearly all actives have a fitted effect of over 55% in size)
# Summary of the method: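 P450-Glo luminescent screen: recombinant CYP2D6 enzyme–proluciferin substrate mix preincubated with compound 10 min at room temperature, then NADPH regeneration added for 1 h at room temperature. Detection reagent added for 20 min; luciferin light read as relative luminescence units.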
# [4] = molecular target: Cytochrome P450 2C9 (Homo sapiens) (UniProt P11712); experiment: Cytochrome P450 family 2 subfamily C member 9 (CYP2C9) small molecule antagonists: luciferase biochemical (cell-free) qHTS assay (AID 1645842; active means well fitted curve in the direction sought with a large enough effect in the repeat runs; an effect the other way counts as inactive or inconclusive; further: nearly all actives have a fitted effect of over 55% in size)
# Summary of the method: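 Luminescence, after 20 min with luciferin detection reagent, reflected CYP2C9 turnover during a 1 h NADPH-driven reaction at 37C. Enzyme-substrate mix contained 0.4% bovine serum albumin and was preincubated with compound 10 min at room temperature.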
# [5] = molecular target: Cytochrome P450 3A4 (Homo sapiens) (UniProt P08684); experiment: Cytochrome P450 family 3 subfamily A member 4 (CYP3A4) small molecule antagonists: luciferase qHTS assay (AID 1645841; active means well fitted curve in the direction sought with a large enough effect in the repeat runs; an effect the other way counts as inactive or inconclusive; further: nearly all actives have a fitted effect of over 45% in size)
# Summary of the method: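 P450-Glo CYP3A4 enzyme with proluciferin substrate was preincubated with DMSO-dissolved compounds for 10 min at room temperature. NADPH regeneration solution started a 1 h reaction. Detection reagent stopped it, and luminescence was read after 20 min.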
# [6] = molecular target: N-terminal Xaa-Pro-Lys N-methyltransferase 1 (Homo sapiens) (UniProt Q9BV86); experiment: Confirmatory qHTS for Inhibitors of N-terminal methyltransferase 1 (NTMT1): MTaseGlo Assay (AID 1645874); further: nearly all actives have a fitted effect of over 65% in size
# Summary of the method: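 Compounds are incubated with 125 nM NTMT1 and 100 uM SAM for 15 min before the SPKRIA peptide (1 uM) starts a 30 min room-temperature methylation. SAH is measured by coupled luciferase luminescence and curves fitted to a Hill equation.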
# [7] = molecular target: Calcium and integrin-binding protein 1 (Homo sapiens) (UniProt Q99828); experiment: Confirmatory qHTS for Identification of Calcium Integrin Binding Protein 1 (CIB1) Competitor (AID 1508617); further: nearly all actives have a fitted effect of over 65% in size
# Summary of the method: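 Binding competition between test compounds and fluorescent alphaIIb peptide for 1 uM CIB1-GST is monitored by FP at 480/540 nm. Final compound range is up to 114 uM; unlabeled peptide serves as reference competitor.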
# Potency means the concentration at half of the fitted maximal effect.
# Calcium and integrin-binding protein 1 (Homo sapiens), sequence (Q99828 whole entry, looked up): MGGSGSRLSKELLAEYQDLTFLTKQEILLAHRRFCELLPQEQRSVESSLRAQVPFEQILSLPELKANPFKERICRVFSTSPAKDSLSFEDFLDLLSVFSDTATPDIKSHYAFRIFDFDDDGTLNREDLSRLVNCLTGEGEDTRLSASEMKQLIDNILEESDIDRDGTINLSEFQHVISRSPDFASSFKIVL
# Cytochrome P450 2C9 (Homo sapiens), sequence (P11712 whole entry, looked up): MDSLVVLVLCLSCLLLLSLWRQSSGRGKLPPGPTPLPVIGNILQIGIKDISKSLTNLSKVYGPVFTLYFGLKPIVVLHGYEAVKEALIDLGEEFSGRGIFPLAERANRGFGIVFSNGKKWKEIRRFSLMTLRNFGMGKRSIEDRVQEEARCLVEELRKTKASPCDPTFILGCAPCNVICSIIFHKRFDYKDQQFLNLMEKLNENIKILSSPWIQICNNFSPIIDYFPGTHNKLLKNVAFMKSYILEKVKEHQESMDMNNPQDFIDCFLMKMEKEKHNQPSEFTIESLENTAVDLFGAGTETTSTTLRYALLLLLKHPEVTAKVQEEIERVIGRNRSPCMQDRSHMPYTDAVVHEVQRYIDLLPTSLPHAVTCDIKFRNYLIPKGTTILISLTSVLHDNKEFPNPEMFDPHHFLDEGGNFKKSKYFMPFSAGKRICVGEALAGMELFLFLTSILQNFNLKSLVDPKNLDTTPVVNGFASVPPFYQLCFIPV
# Cytochrome P450 2D6 (Homo sapiens), sequence (P10635 whole entry, looked up): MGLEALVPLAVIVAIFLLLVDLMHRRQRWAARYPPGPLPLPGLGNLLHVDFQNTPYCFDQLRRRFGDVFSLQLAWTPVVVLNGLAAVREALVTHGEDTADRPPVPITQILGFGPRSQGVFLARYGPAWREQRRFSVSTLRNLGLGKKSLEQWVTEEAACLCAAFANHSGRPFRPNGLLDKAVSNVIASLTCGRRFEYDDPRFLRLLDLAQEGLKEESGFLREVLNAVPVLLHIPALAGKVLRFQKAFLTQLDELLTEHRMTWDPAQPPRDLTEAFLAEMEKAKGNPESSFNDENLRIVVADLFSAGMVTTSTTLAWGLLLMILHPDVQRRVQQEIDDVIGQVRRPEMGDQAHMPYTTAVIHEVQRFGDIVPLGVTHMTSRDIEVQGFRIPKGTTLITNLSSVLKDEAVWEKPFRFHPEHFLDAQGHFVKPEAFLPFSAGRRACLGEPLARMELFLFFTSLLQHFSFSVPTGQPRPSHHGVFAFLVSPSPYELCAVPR
# Cytochrome P450 3A4 (Homo sapiens), sequence (P08684 whole entry, looked up): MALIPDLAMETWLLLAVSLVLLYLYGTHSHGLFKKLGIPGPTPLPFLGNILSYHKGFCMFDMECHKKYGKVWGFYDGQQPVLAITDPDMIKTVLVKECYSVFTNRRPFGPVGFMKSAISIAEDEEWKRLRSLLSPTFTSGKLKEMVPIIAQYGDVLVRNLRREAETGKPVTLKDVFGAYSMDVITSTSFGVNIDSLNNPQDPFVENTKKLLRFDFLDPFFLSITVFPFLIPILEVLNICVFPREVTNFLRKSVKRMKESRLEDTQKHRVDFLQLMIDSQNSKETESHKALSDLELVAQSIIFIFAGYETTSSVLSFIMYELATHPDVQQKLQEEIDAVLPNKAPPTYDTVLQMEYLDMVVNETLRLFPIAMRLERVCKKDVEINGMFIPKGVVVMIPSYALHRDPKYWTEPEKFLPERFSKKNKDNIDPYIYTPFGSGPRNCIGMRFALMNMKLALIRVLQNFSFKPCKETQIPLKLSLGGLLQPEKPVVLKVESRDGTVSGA
# N-terminal Xaa-Pro-Lys N-methyltransferase 1 (Homo sapiens), sequence (Q9BV86 whole entry, looked up): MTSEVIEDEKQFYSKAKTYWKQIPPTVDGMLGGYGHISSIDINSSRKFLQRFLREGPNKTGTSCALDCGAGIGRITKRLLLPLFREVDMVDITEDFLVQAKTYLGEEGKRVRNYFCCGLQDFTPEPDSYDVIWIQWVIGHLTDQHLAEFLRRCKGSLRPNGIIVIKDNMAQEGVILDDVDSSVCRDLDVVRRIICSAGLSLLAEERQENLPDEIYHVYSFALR
structure (smiles),measurement,setting,value
COc1ncc(-c2ccc3c(Nc4cc(Oc5cc(F)cc(F)c5)cc(C(=O)O)c4)c(S(=O)(=O)NC4CC4)cnc3c2)c(OC)n1,Potency,[1],inactive
same,Potency,[2],inactive
Cc1nnc(C(C)C)n1C1CC2CCC(C1)N2CCC(NC(=O)C1CCC(F)(F)CC1)c1ccccc1 (stereo not given),Potency,[1],inactive
same,Potency,[2],inactive
CC(=O)c1cnc2ccc(-c3cc(Cl)c(O)c(Cl)c3)nc2c1NC1CCC(CN(C)C)CC1 (stereo not given),Potency,[1],0.151 µM (active)
same,Potency,[2],inactive
same,Potency,[3],inactive
same,Potency,[4],inactive
O=C(O)c1cnn(-c2nc3cc(OC(F)(F)F)c(Cl)cc3[nH]2)c1,Potency,[1],inactive
CNC(=O)c1ccc(Nc2ncc(C(F)(F)F)c(NCc3nccnc3N(C)S(C)(=O)=O)n2)cc1,Potency,[1],5.23 µM (active)
same,Potency,[2],inactive
same,Potency,[3],inactive
same,Potency,[4],3.79 µM (active)
CCOC(=O)c1ccnc(CNCC(=O)N(CC)CCN(C)C)c1,Potency,[1],inactive
same,Potency,[2],inactive
N#Cc1ccnc(N2C(=O)CC[C@H]2C(=O)N(c2cncc(F)c2)[C@H](C(=O)NC2CC(F)(F)C2)c2ccccc2Cl)c1,Potency,[1],inactive
same,Potency,[2],inactive
NS(=O)(=O)NCCNc1nonc1C(=Nc1ccc(F)c(Br)c1)NO,Potency,[1],inactive
O=C(C1CC1)N1CC[C@@H](Cc2n[nH]c(=O)n2-c2ccc(-c3ccc4occc4c3)cc2)C1,Potency,[1],inactive
same,Potency,[2],inactive
same,Potency,[3],13.5 µM (active)
same,Potency,[5],6.74 µM (active)
same,Potency,[4],6.74 µM (active)
COc1cc2c(Nc3ccc(Cl)c(Cl)c3F)ncnc2cc1OCC1C[C@@H]2CN(C)C[C@@H]2C1 (stereo not given in full),Potency,[1],20.8 µM (active)
same,Potency,[2],inactive
same,Potency,[3],16.9 µM (active)
same,Potency,[5],inactive
same,Potency,[6],15.1 µM (active)
OC[C@H]1O[C@@H](n2cnc3c2NC=NC[C@H]3O)C[C@@H]1O,Potency,[1],inactive
same,Potency,[2],inactive
same,Potency,[3],inactive
same,Potency,[4],inactive
CCOC(=O)[C@H]1O[C@@H]1C(=O)N[C@@H](CC(C)C)C(=O)NCCC(C)C,Potency,[1],inactive
same,Potency,[2],inactive
CC1CCC2C(C)(C)C(O)CCC2(C)C12Cc1c(O)cc3c(c1O2)C(N)=NC3 (stereo not given),Potency,[2],inactive
C=C(C(=O)OC)C1CCC2(C)C(O[C@@H]3O[C@H](CO)[C@@H](O)[C@H](O)[C@H]3O)CC(=O)C(C)C2C1O (stereo not given in full),Potency,[2],inactive
CC(=O)c1c(O)cc2c(c1C)C(=O)CC(O)C2 (stereo not given),Potency,[7],inactive
C[C@@H]1O[C@@H](O[C@H]2[C@H](O[C@H]3[C@H](O[C@H]4CC[C@@]5(C)C(CC[C@]6(C)C5CC=C5[C@@H]7CC(C)(C(=O)O)C[C@@H](O)[C@]7(C)CC[C@]56C)[C@@]4(C)CO)O[C@H](C(=O)O)[C@@H](O)[C@@H]3O)O[C@H](CO)[C@H](O)[C@@H]2O)[C@H](O)[C@H](O)[C@H]1O (stereo not given in full),Potency,[2],inactive
O=C(O)c1ccc(CCCc2ccc(OCCc3ccc(F)cc3)cc2)o1,Potency,[1],inactive
same,Potency,[2],inactive
same,Potency,[4],inactive
Cc1cc(O)c(C(C)C)cc1O[C@@H]1O[C@H](CO)[C@@H](O)[C@H](O)[C@H]1O,Potency,[2],inactive
CC(=O)c1c(O)cc2cccc3c2c1CC(C)(O)O3 (stereo not given),Potency,[7],39.8 µM (active)
C[C@H]1CN(C[C@H](Cc2ccccc2)C(=O)NCC(=O)O)CC[C@@]1(C)c1cccc(O)c1,Potency,[1],inactive
same,Potency,[2],inactive
same,Potency,[3],inactive
same,Potency,[4],inactive
C=C1C(=O)OC2/C=C(\C)CC/C=C(\C(=O)O)CC/C=C(\C)CCC12 (stereo not given),Potency,[2],inactive
CC(C)=CC/C=C(/C)[C@H]1CC[C@]2(C)[C@@H]1[C@H](O)CC1[C@@]3(C)CC[C@H](O)C(C)(C)[C@@H]3[C@@H](O[C@@H]3O[C@H](CO)[C@@H](O)[C@H](O)[C@H]3O[C@@H]3O[C@@H](C)[C@H](O)[C@@H](O)[C@H]3O)C[C@]12C (stereo not given in full),Potency,[2],inactive
C=C1C2=CC(O)C(C)C1(C)CC/C(C)=C/CCC1(C)OC1C2=O (stereo not given),Potency,[2],inactive
COc1ccc2cc(OCC3(C(=O)O)CN(C(=O)c4ccc(F)cc4)C3)ccc2c1,Potency,[1],inactive
same,Potency,[2],inactive
same,Potency,[3],inactive
same,Potency,[4],16.9 µM (active)
C[C@H]1[C@H](C)CC[C@]2(C(=O)O)CC[C@]3(C(=O)O)C(=CCC4[C@@]5(C)CC[C@H](O[C@@H]6O[C@H](C)[C@@H](O)[C@H](O)[C@H]6O)C(C)(C)C5CC[C@]43C)[C@H]12 (stereo not given in full),Potency,[2],inactive
COc1cc2c(cc1O)C1(Cc3ccc4c(c3C1=O)OCO4)N(C)CC2 (stereo not given),Potency,[2],inactive
CC(=O)c1c(C)cc(O)cc1O[C@@H]1O[C@H](CO)[C@@H](O)[C@H](O)[C@H]1O,Potency,[2],inactive
COc1cc(/C=C/C(=O)OC2[C@H](O)CC(O)(C(=O)O)C[C@H]2O)ccc1O (stereo not given in full),Potency,[2],inactive
C/C(=C\CCC(C(=O)O)C1CCC2(C)C3=C(CCC12C)C1(C)CCC(=O)C(C)(C)C1CC3)C(=O)O (stereo not given),Potency,[2],inactive
CC(NC(=O)CC(=O)O)c1nc2ccccc2c(=O)[nH]1 (stereo not given),Potency,[2],28.2 µM (active)
